This is part of a sample that, as a whole, favours compounds with a hit. Of some 83,000 tested, about 20% had one in any assay.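 A percent growth of 40 corresponds to 60% growth inhibition; 0 means no net growth; -100 means all cells died. Active threshold: below 10.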 A number with no mark means an inactive call. The source made the active and inactive calls.
Each compound was assayed on MDA-MB-468 breast (assay: NCI-60 one-dose screen, 48 h (100 = growth as untreated, 0 = no growth, -100 = all killed)). Settings: 10 µM unless noted.
`Nc1nc(Nc2ccccc2)c2ncn(Cc3ccc4c(c3)OCO4)c2n1` gave a growth of 13.4%.
In the case of `CCCOC(=O)c1ccc2c(c1)[N+](=O)C(C(=O)c1ccccc1)=C(C(F)(F)F)[N+]2=O`, the growth is reported as -81.4% (active).
Work on `O=C(/C=C/C12c3ccccc3C(c3ccccc31)C1C(=O)NC(=O)C12)c1ccc(I)cc1` (configuration not stated) yielded a growth of 51.2%.
For `O=C(CSc1nc2ccc([N+](=O)[O-])cc2[nH]1)Nc1ccc(F)c(Cl)c1`, the growth was -14.9% (active).
In the case of `COc1cc(/C=C\c2cc(/C=C\c3ccc(O)c(OC)c3)n(C(=O)Nc3ccc(C(F)(F)F)cc3)n2)ccc1O`, the growth is reported as 43.8%.
For `Nc1c(Br)cc(O)c2c1C(=O)c1ccccc1C2=O`, the growth was -9.43% (active).
With `O=C(Nc1ccc(Oc2ccc(Nc3nc4ccccc4s3)cc2)cc1)Nc1ccc(Cl)c(C(F)(F)F)c1` the growth was 4.56% (active).
In the case of `O=C(CNCCN1CCOCC1)N1c2cccc3cccc(c23)N(C(=O)CNCCN2CCOCC2)C1c1cn(-c2ccccc2)nc1-c1cccc([N+](=O)[O-])c1`, the growth is reported as 35.8%.
`NCCCN(CCCN)CCCNCc1c2ccccc2c(CNCCCN(CCCN)CCCN)c2ccccc12` gave a growth of 83.4%.
In the case of `OC(c1ccc(F)c(C(F)(F)F)c1)c1cnccc1NC1CCCCC1` (configuration not stated), the growth is reported as 9.9% (active).
For `CCN1C(=O)N(CC)C2Nn3c(s/c(=C4\C(=O)N(CCC(C)C)c5ccccc54)c3=O)=NC21` (configuration not stated), the growth was 11.6%.
`CN1CCN(c2ccc(Nc3nc(NCCCNS(=O)(=O)c4ccccc4)c4sccc4n3)cc2)CC1` was tested, and the growth was 30.3%.
Compound `Cc1c(C(=O)Nc2nc(-c3ccccc3)cs2)nnn1-c1cccc2ccccc12` has a growth of 12.3% [50 µM].
`CCC[S@](=O)c1ccc2nc(NC(=O)OC)[nH]c2c1` was tested, and the growth was 94.1%.
With `C[C@]12CC[C@@H]3c4cc(OC(F)F)c(OS(N)(=O)=O)cc4CC[C@H]3[C@@H]1CC[C@@H]2O` the growth was -24.2% (active).
Compound `O=C(/C=C/c1ccc2ccccc2c1)Nc1ncc(Cc2ccccc2)s1` has a growth of 64%.
`CCCCc1ccc(N=Nc2ccc(OCC[N+](C)(C)C)cc2)cc1` was tested, and the growth was 4.13% (active).
`NC(=S)N/N=C(\c1ccc(Cl)cc1)C1CC1` showed a growth of 18.5%.
`COC(=O)c1c2c(c[n+]([O-])c1C)C(=O)C=CC2=O` was tested, and the growth was -17.2% (active).
`C=CCn1c(C)nc2cc(Nc3nc(N4CCCC4)nc4ccccc34)ccc21` showed a growth of 105%.
`CCCCc1oc2ccccc2c1C(=O)c1cc(I)c(OCCN(CC)CC)c(I)c1` was tested, and the growth was -87.4% (active).
With `CN1C[C@@H](c2ccc(Cl)cc2)[C@]2(NC(=S)N(c3ccccc3)C2=O)[C@@]12C(=O)NC1C=CC(Br)=C[C@H]12` (some centres not stated) the growth was 67.7%.
For `Oc1ccc(C(c2ccc(O)cc2)c2ccc(Br)cn2)cc1`, the growth was -35.7% (active).
`CN(C)CCCNc1nc(-c2cccc(C(Cl)(Cl)Cl)c2)nc(C(Cl)(Cl)Cl)n1` gave a growth of 114%.
In the case of `CCCCC1=c2c([nH]c3ccc(OC)cc23)=NC2C=CC=NC12` (configuration not stated), the growth is reported as -23.5% (active).
Work on `FC(F)(F)c1cccc(-c2cn3c(ccc4ccccc43)n2)c1` yielded a growth of 104%.
For `Cc1cccc(N2CCN(CC(O)COc3ccc(Cl)cc3)CC2)c1` (configuration not stated), the growth was 107%.
With `COc1ccc(-c2cc(-c3cc(OC)c(OC)c(OC)c3)c(C#N)c(=O)n2CCCCC(=O)O)cc1` the growth was 109%.
`COc1cccc(-c2nc(SCC(=O)Nc3ccc(C(=O)/C=C/c4ccc(OC)c(OC)c4)cc3)[nH]c(=O)c2C#N)c1` gave a growth of 65.7%.
With `C#CCOc1ccccc1C(OC(=O)c1ccccc1)C(=O)NC(C)(C)C(C)(C)C` (configuration not stated) the growth was 80.5%.
Work on `C[N+]1(C)C2CC[C@@H]1CC(OC(=O)C(O)c1ccccc1)C2` (some centres not stated) yielded a growth of 103%.
With `CCN(Cc1ccccc1)c1ccc(SC#N)cc1` the growth was 72.3%.
In the case of `COc1cccc(-c2nn(-c3ccccc3)cc2-c2ccnc(N3CCN(C(=O)c4ccccc4)CC3)c2)c1`, the growth is reported as 82.3%.
`C=C(C)[C@@H]1CCC=C2CC[C@]3(C)[C@H](CC[C@@H]4[C@@]5(C)CCCNC(C)(C)[C@@H]5CC[C@]43C)[C@H]21` was tested, and the growth was -31.5% (active).
`O=C(CN1C(=O)/C(=C/c2ccco2)SC1=S)NCCc1c[nH]c2ccc(F)cc12` showed a growth of 105%.
In the case of `O=[N+]([O-])c1ccc(N=Nc2ccc(O)cc2O)cc1`, the growth is reported as -4.48% (active).
Work on `CN(C)Cc1cccs1` yielded a growth of 87.2%.

Reference: PubChem BioAssay (NCI)
